# Reference: PubChem BioAssay (Tox21)
# “And” between values parts separate entries of the source, which are not always exact repeats. Equal values may be shown once. Records with an inconclusive call do not appear. Where a call stands in place of a potency, no number is given. The source made the active and inactive calls. Unless noted, the call rests on the fitted dose curve; in most records, active means well fitted curve in the direction sought with a large enough effect in the repeat runs; inconclusive means weak or mixed curves; inactive means no such curve, though single readings can be large; an effect the other way counts as inactive or inconclusive.
# Tests used:
# [1] = A CellTox Green Cytotoxicity Assay to monitor cytotoxicity in HEK293 cells - 32 hour (AID 1224881); further: nearly all actives have a fitted effect of over 40% in size; further: potency means the concentration at half of the fitted maximal effect
# In short: (§1)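 Each value comes from one timepoint of a single continuous run in which HEK293 cells with CellTox Green were exposed to compound for up to 40 h at 37 C, dye fluorescence rising with cell death.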
# [2] = A CellTox Green Cytotoxicity Assay to monitor cytotoxicity in HepG2 cells - 0 hour (AID 1224882); further: nearly all actives have a fitted effect of over 35% in size; further: potency means the concentration at half of the fitted maximal effect
# In short: (§2)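 Continuous culture of HepG2 cells with a membrane-impermeant DNA dye; rising fluorescence marks dead cells. Compound exposure lasted up to 40 h at 37 C, with reads every 8 h from 0 h.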
# [3] = A CellTox Green Cytotoxicity Assay to monitor cytotoxicity in HepG2 cells - 32 hour (AID 1224883); further: nearly all actives have a fitted effect of over 50% in size; further: potency means the concentration at half of the fitted maximal effect
# In short: as §2
# [4] = A CellTox Green Cytotoxicity Assay to monitor cytotoxicity in HEK293 cells - 8 hour (AID 1224884); further: nearly all actives have a fitted effect of over 35% in size; further: potency means the concentration at half of the fitted maximal effect
# In short: as §1
# [5] = qHTS RealTime-Glo MT Cell Viability Assay in HepG2 cells - 16 hour (AID 1224885); further: nearly all actives have a fitted effect of over 50% in size; further: potency means the concentration at half of the fitted maximal effect
# In short: (§3)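 Real-time, nonlytic viability: 600 HepG2 cells/well mixed with NanoLuc enzyme plus prosubstrate; 5 h settle, compound (DMSO) added by pintool; luminescence monitored over 40 h at 37 C.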
# [6] = qHTS RealTime-Glo MT Cell Viability Assay in HEK293 cells - 24 hour (AID 1224886); further: nearly all actives have a fitted effect of over 50% in size; further: potency means the concentration at half of the fitted maximal effect
# In short: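 Cells + reagent dispensed (600 cells/well, HEK293) → 5 h at 37 C/5% CO2 → 23 nL compound in DMSO pinned → 40 h at 37 C → luminescence read at 0, 8, 16, 24, 32, 40 h.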
# [7] = qHTS RealTime-Glo MT Cell Viability Assay in HEK293 cells - 8 hour (AID 1224887); further: nearly all actives have a fitted effect of over 50% in size; further: potency means the concentration at half of the fitted maximal effect
# In short: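 qHTS format; HEK293 cells with NanoLuc/prosubstrate reagent, 37 C/5% CO2 for 5 h pre-dosing; compounds 23 nL in DMSO; luminescence at each time point reflects viable cells.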
# [8] = A CellTox Green Cytotoxicity Assay to monitor cytotoxicity in HEK293 cells - 16 hour (AID 1224888); further: nearly all actives have a fitted effect of over 35% in size; further: potency means the concentration at half of the fitted maximal effect
# In short: as §1
# [9] = qHTS RealTime-Glo MT Cell Viability Assay in HepG2 cells - 0 hour (AID 1224889); further: nearly all actives have a fitted effect of over 50% in size
# In short: as §3
# [10] = A CellTox Green Cytotoxicity Assay to monitor cytotoxicity in HepG2 cells - 8 hour (AID 1224890); further: nearly all actives have a fitted effect of over 45% in size; further: potency means the concentration at half of the fitted maximal effect
# In short: as §2
# [11] = qHTS assay to identify small molecule antagonists of the estrogen receptor alpha (ER-alpha) signaling pathway using the BG1 cell line in the presence of 0.1 nM 17-beta-estradiol - cell viability counter screen (AID 1259241); further: nearly all actives have a fitted effect of over 40% in size; further: potency means the concentration at half of the fitted maximal effect
# In short: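 VM7Luc4E2, 4,000 cells/well, phenol red-free medium + 10% charcoal-stripped FBS; 24 hr plating; cpd + 0.1 nM E2 final, 22 hr 37C/5% CO2; CellTiter-Fluor 30 min, fluorescence.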
# [12] = qHTS assay to identify small molecule antagonists of the androgen receptor (AR) signaling pathway using the MDA cell line in the presence of 0.5 nM R1881 - cell viability counter screen (AID 1259242); further: nearly all actives have a fitted effect of over 45% in size; further: potency means the concentration at half of the fitted maximal effect
# In short: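 Fluorescence from CellTiter-Fluor, which reports protease activity of live cells, was read 30 min after reagent addition to MDA-kb2 cells that had been incubated 16 hr with compound and 0.5 nM R1881.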
# [13] = target: Estrogen receptor (Homo sapiens) (UniProt P03372); experiment: qHTS assay to identify small molecule antagonists of the estrogen receptor alpha (ER-alpha) signaling pathway using the BG1 cell line in the presence of 0.1 nM 17-beta-estradiol (AID 1259244); further: nearly all actives have a fitted effect of over 50% in size
# In short: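 Quantitative high-throughput screen in VM7Luc4E2 cells: compound plus 0.1 nM E2 (final), 22 h, 37C, 5% CO2; ONE-Glo added, 30 min room temperature, luminescence measured.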
# [14] = qHTS assay to identify small molecule phospholipidosis (PLD) inducers (AID 1259344; active means well fitted curve in the direction sought with a large enough effect; an effect the other way counts as inactive or inconclusive)
# In short: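 Fluorescent phospholipid staining (LipidTOX Red) measured by automated microscopy in fixed HepG2 cells after 24 h treatment; nuclei counterstained with Hoechst 33342; amiodarone as reference inducer.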
# [15] = qHTS assay to identify small molecule HDAC inhibitors - cell viability counter screen (AID 1259365)
# In short: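 Luminescence from CellTiter-Glo, developed 30min at room temperature, reports viability of wild-type HCT-116 cells treated 2hr with compounds at 37 C and 5% CO2 after overnight plating.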
# [16] = qHTS assay to identify small molecule agonists of the sonic hedgehog signaling (Shh) pathway - cell viability counter screen (AID 1259366); further: nearly all actives have a fitted effect of over 50% in size; further: potency means the concentration at half of the fitted maximal effect
# In short: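 Cytotoxicity counter screen run in the same wells as the Shh reporter assay. NIH/3T3 cells carrying a Gli1 response element–driven luciferase were treated with DMSO-dissolved compounds for 24hr, and live-cell protease activity was measured with CellTiter-Fluor.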
# [17] = qHTS assay to identify small molecule antagonists of the sonic hedgehog signaling (Shh) pathway - cell viability counter screen (AID 1259367); further: nearly all actives have a fitted effect of over 55% in size; further: potency means the concentration at half of the fitted maximal effect
# In short: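 Using CellTiter-Fluor, viability of Gli1-Luc reporter 3T3 cells is read by fluorescence in the wells used for the Shh luciferase assay. Treatment lasts 23 hr with conditioned medium, then reagent 1 hr at 37C.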
# [18] = qHTS assay to identify small molecule HDAC inhibitors (AID 1259364); further: nearly all actives have a fitted effect of over 45% in size; further: potency means the concentration at half of the fitted maximal effect
# In short: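 Endogenous HDAC class I/II activity was measured in wild-type HCT-116 cells by HDAC-Glo luminescence after 2 h compound treatment.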
# [19] = qHTS assay to identify small molecule agonists of the sonic hedgehog signaling (Shh) pathway (AID 1259368; calls by dose curve;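 further: NIH/3T3-derived 3T3Gli1-Luc cells carrying a stable Gli1-driven firefly luciferase reporter; series mostly up to about 92 µM; nearly all actives have a fitted effect of over 15% in size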)
# In short: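 Luminescent signal was taken as a measure of Gli1-controlled luciferase expression in stably transfected NIH/3T3-derived cells that had been treated for 24 hr with compounds delivered in DMSO.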
# [20] = target: Androgen receptor (Homo sapiens) (UniProt P10275); experiment: qHTS assay to identify small molecule antagonists of the androgen receptor (AR) signaling pathway using the MDA cell line in the presence of 0.5 nM R1881 (AID 1259243); further: nearly all actives have a fitted effect of over 50% in size; further: potency means the concentration at half of the fitted maximal effect
# In short: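 Inhibition of R1881 (0.5 nM final) induced reporter signal was measured in human MDA-kb2 cells; note the MMTV promoter also responds to GR. Exposure lasted 16 hr at 37C.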
# Sequence of Androgen receptor (Homo sapiens) (P10275 whole entry, looked up): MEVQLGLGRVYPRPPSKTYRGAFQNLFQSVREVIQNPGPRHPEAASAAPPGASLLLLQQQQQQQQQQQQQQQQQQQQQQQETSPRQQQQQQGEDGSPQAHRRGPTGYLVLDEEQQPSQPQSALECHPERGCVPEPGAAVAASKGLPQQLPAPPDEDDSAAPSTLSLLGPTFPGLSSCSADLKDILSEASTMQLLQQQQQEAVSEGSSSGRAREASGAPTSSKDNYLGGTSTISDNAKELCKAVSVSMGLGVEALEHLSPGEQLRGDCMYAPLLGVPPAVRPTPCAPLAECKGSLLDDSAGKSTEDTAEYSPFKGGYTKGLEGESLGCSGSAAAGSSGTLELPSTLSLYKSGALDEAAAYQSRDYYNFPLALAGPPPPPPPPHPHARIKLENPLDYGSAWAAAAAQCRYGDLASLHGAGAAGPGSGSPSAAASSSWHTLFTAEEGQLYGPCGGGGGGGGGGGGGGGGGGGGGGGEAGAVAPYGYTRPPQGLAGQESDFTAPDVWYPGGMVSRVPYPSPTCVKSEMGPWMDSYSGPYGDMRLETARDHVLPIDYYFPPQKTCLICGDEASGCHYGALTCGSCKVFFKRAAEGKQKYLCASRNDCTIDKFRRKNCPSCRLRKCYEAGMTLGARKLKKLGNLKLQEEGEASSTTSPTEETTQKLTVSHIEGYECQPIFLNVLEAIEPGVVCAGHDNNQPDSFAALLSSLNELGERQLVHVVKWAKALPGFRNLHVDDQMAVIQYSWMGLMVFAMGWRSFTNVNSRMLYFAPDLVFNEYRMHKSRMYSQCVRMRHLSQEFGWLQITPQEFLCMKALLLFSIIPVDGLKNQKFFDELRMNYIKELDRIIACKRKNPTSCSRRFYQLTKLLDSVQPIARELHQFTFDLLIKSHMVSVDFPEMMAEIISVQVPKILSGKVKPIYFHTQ
# Sequence of Estrogen receptor (Homo sapiens) (P03372 whole entry, looked up): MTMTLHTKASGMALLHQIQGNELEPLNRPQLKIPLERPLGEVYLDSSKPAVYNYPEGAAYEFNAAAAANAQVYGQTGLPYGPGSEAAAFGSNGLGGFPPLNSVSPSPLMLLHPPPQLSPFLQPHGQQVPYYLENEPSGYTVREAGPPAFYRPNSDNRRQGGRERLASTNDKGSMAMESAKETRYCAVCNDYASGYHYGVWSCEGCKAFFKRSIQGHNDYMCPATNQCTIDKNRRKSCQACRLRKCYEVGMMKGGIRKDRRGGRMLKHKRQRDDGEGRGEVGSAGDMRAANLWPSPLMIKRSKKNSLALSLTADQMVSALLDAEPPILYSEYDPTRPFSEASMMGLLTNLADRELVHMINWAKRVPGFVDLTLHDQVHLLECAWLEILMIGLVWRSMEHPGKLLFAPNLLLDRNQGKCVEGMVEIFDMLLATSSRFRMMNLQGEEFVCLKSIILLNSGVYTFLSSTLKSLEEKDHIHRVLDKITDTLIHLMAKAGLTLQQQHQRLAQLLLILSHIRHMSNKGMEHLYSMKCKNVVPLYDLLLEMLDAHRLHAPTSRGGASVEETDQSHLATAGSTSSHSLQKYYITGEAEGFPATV
SMILES,Potency [1],Potency [2],Potency [3],Potency [4],Potency [5],Potency [6],Potency [7],Potency [8],outcome [9],Potency [10],Potency [11],Potency [12],Potency [13],outcome [14],Potency [15],Potency [16],Potency [17],Potency [18],Potency [19],Potency [20]
CC[N+]1(CCOC(=O)C(O)(c2ccccc2)c2ccccc2)CCCCC1,inactive,inactive,inactive,inactive,inactive,inactive,inactive,inactive,inactive,inactive,inactive,inactive,inactive,inactive,inactive,inactive,inactive,–,–,–
c1ccc2c(c1)sc1ccccc12,inactive,inactive,inactive,inactive,inactive,inactive,inactive,inactive,inactive,inactive,inactive,inactive,inactive,inactive,inactive,inactive,inactive,inactive,inactive,–
O=C(O)COc1cc(Cl)c(Cl)cc1Cl,inactive,inactive,inactive,inactive,inactive,inactive,inactive,inactive,inactive,inactive,inactive,inactive,–,–,inactive,inactive,inactive,inactive,inactive,inactive
N#CC(C#N)=Cc1ccc(O)c(O)c1,inactive,23.9 µM (active),inactive,inactive,inactive,inactive,inactive,inactive,inactive,inactive,inactive,inactive,inactive,inactive,inactive,inactive,inactive,inactive,inactive,inactive
O=C(NCNC(=O)NC1C(=O)NC(=O)N1CO)NC1C(=O)NC(=O)N1CO (stereo not given),inactive,inactive,inactive,inactive,inactive,inactive,inactive,inactive,inactive,inactive,inactive,inactive,–,inactive,inactive,inactive,inactive,inactive,inactive,inactive
CCOC(=O)NC(O)C(Cl)(Cl)Cl (stereo not given),inactive,inactive,inactive,inactive,inactive,inactive,inactive,inactive,inactive,inactive,inactive,inactive,inactive,inactive,inactive,inactive,–,inactive,inactive,–
CON(C)C(=O)Nc1ccc(Cl)cc1,inactive,inactive,inactive,inactive,inactive,inactive,inactive,inactive,inactive,inactive,inactive,inactive,inactive,–,inactive,inactive,inactive,27.3 µM (active),–,–
CC(Cl)C(=O)O (stereo not given),inactive,inactive,inactive,inactive,inactive,inactive,inactive,inactive,inactive,inactive,inactive,inactive,–,–,inactive,inactive,inactive,inactive,–,inactive
ClCc1ccccc1Cl,inactive,inactive,inactive,inactive,inactive,inactive,inactive,inactive,inactive,inactive,inactive,inactive,–,–,inactive,inactive,–,inactive,inactive,inactive
NCCc1cc(O)c(O)cc1O,inactive,inactive,inactive,inactive,inactive,inactive,inactive,inactive,inactive,inactive,inactive,inactive,inactive,inactive,inactive,–,inactive,–,inactive,–
C[N+](C)(C)CC1CO1 (stereo not given),inactive,inactive,inactive,inactive,inactive,inactive,inactive,inactive,inactive,inactive,inactive,inactive,inactive,–,inactive,inactive,inactive,inactive,inactive,inactive
CN(C1CCCCC1)C1CCCCC1,inactive,inactive,inactive,inactive,inactive,inactive,inactive,inactive,inactive,inactive,inactive,inactive,inactive,–,inactive,inactive,–,inactive,inactive,inactive
O=[N+]([O-])O[C@H]1CO[C@H]2[C@@H]1OC[C@H]2O[N+](=O)[O-],inactive,inactive,inactive,inactive,inactive,inactive,inactive,inactive,inactive,inactive,inactive,inactive,inactive,inactive,inactive,inactive,–,inactive,inactive,–
C=CC(=O)OCC,inactive,inactive,inactive,inactive,inactive,inactive,inactive,inactive,inactive,inactive,inactive,inactive,inactive,–,inactive,inactive,inactive,inactive,–,–
CCCCC1C(=O)NC(=O)N(C2CCCCC2)C1=O (stereo not given),inactive,inactive,inactive,inactive,inactive,inactive,inactive,inactive,inactive,inactive,inactive,inactive,inactive,inactive,inactive,inactive,inactive,inactive,inactive,–
COC1CC(=C(c2cccs2)c2cccs2)C[N+](C)(C)C1 (stereo not given),inactive,inactive,inactive,inactive,inactive,inactive,inactive,inactive,inactive,inactive,inactive,inactive,inactive,inactive,inactive,inactive,inactive,inactive,–,–
CC(=O)NNc1ccccc1,inactive,inactive,inactive,inactive,inactive,inactive,inactive,inactive,inactive,inactive,inactive,inactive,–,–,inactive,inactive,inactive,inactive,inactive,inactive
C[C@H](N)[C@H](O)c1ccc(O)c(O)c1,19 µM (active),26.8 µM (active),21.3 µM (active),19 µM (active),inactive,inactive,inactive,21.3 µM (active),inactive,26.8 µM (active),inactive,inactive,inactive,inactive,inactive,inactive,inactive,–,inactive,–
NP(N)(=O)NC(=O)c1ccc(F)cc1,inactive,inactive,inactive,inactive,inactive,inactive,inactive,inactive,inactive,inactive,inactive,inactive,inactive,inactive,inactive,inactive,inactive,inactive,inactive,inactive
CC(C)(C)NCC(O)c1ccccc1Cl (stereo not given),inactive,inactive,inactive,inactive,inactive,inactive,inactive,inactive,inactive,inactive,inactive,inactive,inactive,inactive,inactive,inactive,inactive,inactive,inactive,–
CN[C@@H](C)[C@H](O)c1ccccc1,inactive,inactive,inactive,inactive,inactive,inactive,inactive,inactive,inactive,inactive,inactive,inactive,inactive,inactive,inactive,inactive,inactive,–,inactive,–
FC(F)OC(F)(F)C(F)Cl (stereo not given),inactive,inactive,inactive,inactive,inactive,inactive,inactive,inactive,inactive,inactive,inactive,inactive,–,inactive,inactive,inactive,inactive,inactive,inactive,inactive
O=C(Cl)OCCOCCOC(=O)Cl,inactive,inactive,inactive,inactive,inactive,inactive,inactive,inactive,inactive,inactive,inactive,inactive,inactive,–,inactive,inactive,inactive,–,inactive,inactive
CC(C)c1ccc(NC(=O)N(C)C)cc1,inactive,inactive,inactive,inactive,inactive,inactive,inactive,inactive,inactive,inactive,inactive,inactive,inactive,–,inactive,inactive,inactive,24.3 µM (active),–,–
O=C(O)c1ccc(=O)[nH]c1,inactive,inactive,inactive,inactive,inactive,inactive,inactive,inactive,inactive,inactive,inactive,inactive,inactive,–,inactive,inactive,inactive,inactive,inactive,inactive
C=C(Cl)Cl,inactive,inactive,inactive,inactive,inactive,inactive,inactive,inactive,inactive,inactive,inactive,inactive,inactive,–,inactive,inactive,inactive,–,inactive,inactive
C[CH2][Hg][S]c1ccccc1C(=O)O,7.76 µM (active) and 4.77 µM (active),inactive,3.09 µM (active) and 2.13 µM (active),4.77 µM (active),2.45 µM (active) and 2.13 µM (active),1.1 µM (active) and 1.34 µM (active),3.09 µM (active) and 4.25 µM (active),4.77 µM (active),inactive,7.76 µM (active) and 2.39 µM (active),21.7 µM (active) and 5.96 µM (active),17.2 µM (active) and 11.9 µM (active),–,inactive,inactive,1.72 µM (active) and 1.19 µM (active),1.93 µM (active) and 5.96 µM (active),19.3 µM (active) and 23.7 µM (active),–,7.7 µM (active) and 7.5 µM (active)
